Source: PubChem BioAssay (several laboratories)
GLD-1 TGE inh – GLD-1-TGE RNA interaction inhibition (C. elegans). Q17339. purified GLD-1 + fluorescein TGE RNA, fluorescence polarization. inhibition, % at 5.96 µM. 320,000 compounds, 0.44% hits;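 active = percent inhibition above a per-plate cutoff, the plate mean of test compounds plus 3 SD, cut at about 30% in these data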;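 note: 0% = DMSO wells with GLD-1 and probe and 100% = wells lacking GLD-1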
BCLXL inh – blocks human Bcl-xL binding to Bim BH3 peptide | 320,000 compounds, 0.7% hits | inhibition, % at 10.9 µM | Q07817 | GST-Bcl-xL / FITC-Bim BH3 peptide fluorescence polarization;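 active = inhibition above the mean of all tested compounds plus 3 SD, cutoff set per campaign, cut at about 30% in these data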;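 note: 0% = DMSO wells and 100% = unlabeled Bim-BH3 peptide competitor; inhibitors lower millipolarization by displacing the labeled peptide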
Target sequence (Q07817 whole entry, looked up): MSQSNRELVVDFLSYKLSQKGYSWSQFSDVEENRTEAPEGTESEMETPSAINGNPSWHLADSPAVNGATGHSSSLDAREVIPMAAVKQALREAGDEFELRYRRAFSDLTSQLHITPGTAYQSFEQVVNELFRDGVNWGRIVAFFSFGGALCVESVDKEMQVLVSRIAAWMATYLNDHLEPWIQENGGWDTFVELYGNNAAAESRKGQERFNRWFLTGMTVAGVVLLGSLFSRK
Mcl1 Noxa PPI – disrupts binding of human Mcl-1 to Noxa peptide. Q07820. TR-FRET Mcl-1/Noxa peptide binding, 2 h. inhibition, % at 21.7 µM. 220,000 compounds, 1.5% hits. AID 1022;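 active = compounds that cut the protein-peptide binding signal by more than 50% relative to plate controls in a single-dose test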;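 note: His-tagged Mcl-1 with rhodamine Noxa BH3 peptide and terbium anti-His antibody; 0% = Mcl-1 plus Noxa peptide wells and 100% = peptide-only wells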
Target sequence (Q07820 whole entry, looked up): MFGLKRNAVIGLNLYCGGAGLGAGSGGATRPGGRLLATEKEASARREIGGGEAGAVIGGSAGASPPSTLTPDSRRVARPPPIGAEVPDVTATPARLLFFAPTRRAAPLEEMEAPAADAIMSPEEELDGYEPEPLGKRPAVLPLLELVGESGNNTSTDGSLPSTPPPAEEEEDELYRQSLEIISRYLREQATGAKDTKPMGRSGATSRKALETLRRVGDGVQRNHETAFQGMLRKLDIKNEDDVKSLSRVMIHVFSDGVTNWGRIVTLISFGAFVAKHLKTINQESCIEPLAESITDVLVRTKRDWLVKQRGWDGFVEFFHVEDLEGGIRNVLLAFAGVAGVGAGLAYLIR
Mcl-1 Bim block – inhibitors of Bim-Mcl-1 interaction, human; Q07820; Bead-based flow cytometry, Bim peptide-Mcl-1 binding; inhibition, % at 10 µM; 190,000 compounds, 0.1% hits; in the data active = inhibition above about 40%;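 note: 0% = no compound tracer wells and 100% = peptide blocker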
Mcl1 Bid PPI – Mcl-1/Bid interaction inhibition | 220,000 compounds, 0.97% hits | inhibition, % at 21.7 µM | Q07820 | TR-FRET Mcl-1/Bid-Dy647 peptide binding, 1536-well;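 active = compounds that cut the binding signal by more than half at the single screening dose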;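 note: His-tagged Mcl-1 with europium anti-His antibody binding Bid BH3 peptide; 0% = Mcl-1 plus peptide wells and 100% = peptide-only wells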
MCL1 BIM primary – disrupts human MCL1 binding to BIM-BH3 peptide; AID 2057; 320,000 compounds, 0.68% hits; GST-MCL1 / FITC-Bim-BH3 fluorescence polarization; inhibition, % at 10.9 µM; Q07820;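 active = inhibition above the mean inhibition of all tested compounds plus 3 SD, set per campaign, cut at about 40% in these data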;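 note: 0% = DMSO wells and 100% = unlabeled Bim-BH3 peptide control; higher means more loss of mP so more displacement of Bim peptide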
The depositor's hits bear a star; nt = not tested or not shown. Compounds with a hit are over-represented: about 2.3% of the library has one in this group of screens.

SMILES	GLD-1 TGE inh	BCLXL inh	Mcl1 Noxa PPI	Mcl-1 Bim block	Mcl1 Bid PPI	MCL1 BIM primary
Cc1cc(=O)c(C(=O)c2ccccc2)c(C)o1	6	37*	nt	nt	nt	-1
COc1cc(OC)cc(C(=O)NCC(=O)OCC(=O)N2c3ccccc3NC(=O)C2(C)C)c1	-5	0	10	-1	-10	2
CCC(C)(C)c1ccc(OC(=O)c2cccnc2Cl)cc1	2	7	nt	nt	nt	2
O=C(NCCCO)c1ccc2nc(-c3ccco3)c(-c3ccco3)nc2c1	nt	nt	91*	18	-19	nt
COc1ccc(/C=C2\SC(=O)N(CCC(=O)Nc3ccc(S(=O)(=O)Nc4nccs4)cc3)C2=O)cc1	7	2	93*	-2	23	1
CC(C)=C1C(=O)NN(c2ccc(C)c(Cl)c2)C1=O	4	3	-13	45*	-20	1
COc1cccc(-c2cc(C(=O)Nc3nc4ccccc4s3)c3ccccc3n2)c1	0	4	-5	-2	-1	6
Cc1ccc(Nc2nnc(SCC(=O)NCc3ccco3)s2)cc1	nt	nt	53*	-3	-73	nt
Cc1ccc(-c2cc(C(=O)NCCCn3ccnc3)c3cc(Br)ccc3n2)o1	12	17	76*	0	34	34
O=C(CN1C(=O)NC(CCc2ccccc2)C1=O)Nc1ccc(F)c(F)c1F (centres undefined)	-3	nt	nt	nt	nt	nt
CC/C(=N/Nc1cccc(C)c1)c1cnnc(SC)n1	7	46*	19	-9	-5	31
CN(C)c1ccc2nc3ccc(=[N+](C)C)cc-3sc2c1	8	5	58*	5	-111	18
O=C(N=Nc1c(O)n(Cc2ccccc2)c2ccccc12)c1ccc(O)cc1	-2	6	-6	-5	4	10
CCCCNC(=O)CCc1nc2cccnc2n1Cc1ccc(OC)cc1	-3	1	1	-1	-1	-2
Cc1cc(C(=O)Nc2cccc(S(=O)(=O)N3CCCCC3)c2)c2ccccc2n1	-1	1	65*	0	-10	1
CCOc1ccc(-c2nnc(-c3ccccc3)n2-c2ccccc2)cc1	-1	-1	-122	3	61*	2
CC(C)Oc1ccc(C(=O)N/N=C/c2ccc(-c3ccc(S(=O)(=O)Nc4ncccn4)cc3)o2)cc1	0	10	67*	-1	-34	13
O=C1N/C(=N\N=C\c2ccc3ncccc3c2)SC1Cc1ccc(SC(F)F)cc1 (centres undefined)	-11	3	13	-3	52*	4
CC(/C=C1\SC(=S)N(NS(=O)(=O)c2ccccc2)C1=O)=C\c1ccccc1	4	10	79*	nt	-10	15
Fc1ccccc1NC(=S)N1CCN(Cc2ccc3c(c2)OCO3)CC1	0	5	4	0	92*	14
O=C1S/C(=C\c2ccc(O)c([N+](=O)[O-])c2)C(=O)N1c1ccccc1Cl	1	4	16	0	-1	-7
COc1cc(/C=N/Nc2nc3ccccc3[nH]2)cc(OC)c1O	-7	7	73*	0	-67	4
COc1ccc(OC)c(NC(=O)CCN2CCCC(C)C2)c1 (centres undefined)	14	-2	32	0	51*	2
COC(=O)c1ccc(N2NC(=O)/C(=C/c3ccc(-c4ccc(Cl)c(C(=O)O)c4)o3)C2=O)cc1	nt	nt	41	2	-82	nt
CCC(=O)N(CC)C1=C(O)c2ccccc2C(=O)C1=O	5	9	85*	2	-11	9
SMILES	GLD-1 TGE inh	BCLXL inh	Mcl1 Noxa PPI	Mcl-1 Bim block	Mcl1 Bid PPI	MCL1 BIM primary
Cc1ccc(/C=C/C(=O)Nc2ccc(N(C)C)cc2)o1	4	4	95*	2	10	10
CC1CCC(N2CCN(C(=O)c3ccccc3F)CC2)CC1 (centres undefined)	9	3	nt	nt	nt	5
O=C(NCc1ccncc1)C1CCCN1S(=O)(=O)c1ccc(Cl)cc1 (centres undefined)	0	1	nt	nt	nt	4
CCOc1ccc(C(=O)Nc2ccc(N3CCCC3)cc2)cc1	0	-3	63*	1	9	0
Cc1ccc(CN(C(=O)c2csnn2)C(C(=O)NC2CCCC2)c2ccccn2)cc1 (centres undefined)	-5	3	nt	nt	nt	8
CCc1ccc(/C=C2\Oc3c(ccc(O)c3CN3CCN(C)CC3)C2=O)cc1	-2	42*	4	nt	-4	34
CCc1ccc(C(=O)NC2CCCCC2)s1	2	1	-3	-3	61*	4
OCC1=C[C@@H](O)[C@@H]2C=CO[C@@H](O[C@@H]3O[C@H](CO)[C@@H](O)[C@H](O)[C@H]3O)[C@H]12	5	nt	nt	nt	nt	nt
O=S(=O)(c1ccc(N2CCOCC2)c(Cl)c1)N1CCOCC1	-1	6	nt	nt	nt	5
O=C(O)C1CCCCC1C(=O)NCc1ccccn1 (centres undefined)	4	4	8	0	-33	4
NCCCC[C@@H]1NC(=O)c2cc([N+](=O)[O-])cc(I)c2SC[C@@H](C(N)=O)NC(=O)[C@H](Cc2ccc(O)cc2)NC1=O	4	5	54*	-2	30	6
COc1ccc(CCNc2nc(-c3ccncc3)cs2)cc1OC	-5	1	0	nt	-11	-1
Cc1ccc(C)c(NC(=O)Cn2nc(-c3ccccc3)nc2-c2ccccc2)c1	0	6	-13	2	56*	7
OCCN1CCN(c2ncnc3sc4c(c23)CCCC4)CC1	9	6	nt	nt	nt	4
O=C(CNc1ccc(Br)cc1)Nc1ccc(S(=O)(=O)N2CCCC2)cc1	7	-1	nt	nt	nt	-4
Cc1cc(C)n(C)c(=O)c1C#N	7	6	-10	-3	-12	1
Cc1cc2cc(C#N)c(N3CCOCC3)nc2cc1Cl	6	2	nt	nt	nt	-1
CC1=Nc2ccc(C)cc2/C1=C/c1c(N)n2c(S(=O)(=O)C(C)C)nsc2nc1=O	nt	nt	81*	-2	17	nt
CN(C)c1ccc(NC(=O)CCCc2ccccc2)cc1	6	20	79*	-1	7	20
O=C(Cn1c(=O)oc2ccccc21)Nc1ccccc1C(F)(F)F	0	3	nt	nt	nt	-2
COc1ccc(-c2cc(C(=O)O)c3c(C)nn(-c4ccccn4)c3n2)cc1	7	1	12	5	6	-2
Cc1cccc(-c2noc(CNC(=O)c3ccco3)n2)c1	11	-1	nt	nt	nt	-2
CCOC(=O)c1sc2nc3c(SCCC#N)cc(C(=O)c4cc(F)ccc4O)cn3c(=O)c2c1C	-4	-2	27	-4	6	-15
CN1C(=O)c2ccc(N(C)C)cc2C1=O	22	28	-13	-4	-20	35
Nc1ccc(N2CCN(C(=O)c3cccs3)CC2)cc1	4	11	61*	15	-91	15
